This is a sample that favours compounds with a hit; in the whole collection about 12% have one here.
Cl transport mod = modulates chloride dependent transport by human KCC2. actives 2.2% (n = 190,000). Q9H2X9. KCC2 cells, thallium flux FluoZin-2 fluorescence. B-score of Tl+ flux slope (higher = more flux/activation; lower = inhibition) at 10 µM;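 active = thallium flux slope and its plate-corrected score both differing from the plate sample mean at a set confidence after two filtering rounds, in either direction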;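 note: slope of fluorescence scaled to starting intensity during 10 to 20 s after thallium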
WT yeast gro inh = growth inhibition of WT yeast, mitochondrial fusion screen. actives 2.1% (n = 190,000). AID 1362. mitochondrial fusion phenotypic screen, WT strain. inhibition, % at 10 µM; in the data active = inhibition above about 58%; tested in S. cerevisiae
Calpain2 inh = blocks pig calpain II enzyme activity; inhibition, % at 16 µM; AID 1236; actives 0.37% (n = 220,000); purified calpain II, fluorogenic peptide substrate, 30 min;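 active = inhibition above about 50%, limit read from the data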
ROMK mod = human ROMK K+ channel modulation, primary screen | Tet-inducible ROMK, thallium flux fluorescence; actives lie on both sides | B-score at 10 µM | actives 2% (n = 130,000);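 active = signal ratio slope over the read window, or its plate-corrected B-score, at least 3 SD from the plate mean, either direction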;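 note: B-score of the F/F0 ratio slope over 7 to 12 s after thallium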
Target sequence (P48048 whole entry, looked up): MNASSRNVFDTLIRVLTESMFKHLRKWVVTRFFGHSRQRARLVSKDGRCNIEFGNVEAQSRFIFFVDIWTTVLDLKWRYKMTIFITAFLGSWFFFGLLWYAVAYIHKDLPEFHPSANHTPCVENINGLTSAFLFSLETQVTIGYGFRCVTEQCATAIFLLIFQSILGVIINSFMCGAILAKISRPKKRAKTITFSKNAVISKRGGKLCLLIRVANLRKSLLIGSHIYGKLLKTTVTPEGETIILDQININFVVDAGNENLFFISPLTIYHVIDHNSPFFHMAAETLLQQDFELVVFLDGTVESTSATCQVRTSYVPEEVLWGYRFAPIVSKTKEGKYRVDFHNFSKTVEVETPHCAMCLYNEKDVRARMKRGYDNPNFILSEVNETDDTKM
Lmaj promast = inhibitors of Leishmania major promastigote growth. Leishmania major promastigotes, resazurin fluorescence viability. inhibition, % at 10 µM. actives 9% (n = 200,000). AID 1063; in the data active = inhibition above about 50%;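 note: promastigotes grown with compound for 44 hours at 28 °C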
Starred values were filed as active, the others as inactive; i = inactive; nt = no result shown.

SMILES | Cl transport mod | WT yeast gro inh | Calpain2 inh | ROMK mod | Lmaj promast
COc1ccc(-c2noc(CSc3nnc(Cc4ccccc4)n3-c3ccc(Cl)cc3)n2)cc1 | nt | 60* | 29 | nt | 18
COc1ccc(CSCC(=O)N/N=C/c2ccccc2O)cc1 | 0.7 | 11 | -104 | -0.92 | 68*
Cc1occc1C(=O)N1CCN(Cc2ccccc2)CC1 | -0.5 | 6 | -45 | -0.18 | 1
CC(C)NC(=O)Cn1cc(C(=O)C2CC2)c2ccccc21 | 0.34 | -15 | -8 | 0.16 | -4
Cc1cc(C)c(O)c(-c2cc(C(=O)NCc3ccccc3)[nH]n2)c1 | -0.27 | 56 | 46 | -0.74 | 52*
CCOC(=O)c1ccc(N/C(=N\S(=O)(=O)c2ccccc2C)c2ccccc2)cc1 | -0.064 | 6 | 14 | nt | 88*
O=C1CCC/C(=N\NC(=O)c2ccc(NS(=O)(=O)c3ccc(Br)cc3)cc2)C1 | -0.0066 | 1 | -44 | 0.67 | -7
Clc1ccc(-c2n[nH]c3c2CCC3)c(Cl)c1 | -0.69 | 68* | 2 | nt | -1
COc1ccc(NC(=O)CN2CCN(Cc3ccc4c(c3)OCO4)CC2)cc1OC | -0.37 | -6 | -45 | 0.2 | 71*
CCOc1ccc(C(=O)N/N=C/c2ccc(-c3ccc(S(=O)(=O)Nc4ncccn4)cc3)o2)cc1 | -0.0011 | -11 | -175 | 0.74 | -8
Cc1nnc(-c2ccccc2)c(=O)n1/N=C/c1c(O)ccc2ccccc12 | -2.4 | 20 | -8 | nt | 98*
CC1CCCCN1CC(=O)Nc1ccc(Oc2ccccc2)cc1 (stereo not given) | -1.1 | 1 | -12 | nt | 96*
Nc1ccc(N2CCCCCC2)cc1 | nt | -8 | 2 | -1.1 | 100*
Cc1ccc(C2NC(c3ccc(C)cc3)C(C)C(=NO)C2C)cc1 (stereo not given) | nt | 83* | -10 | nt | 8
COCCCNCCOCCSc1ccc(Cl)cc1 | -0.43 | -2 | -2 | -1.2 | 98*
O=[N+]([O-])c1cccc(/C=N/n2c(-c3cccnc3)n[nH]c2=S)c1 | -0.38 | -6 | -8 | -0.13 | 55*
Cc1cc(N2CCCC2)c(F)cc1/C=C\[N+](=O)[O-] | -1.4 | 23 | 10 | -1.7 | 52*
COc1cccc(CN2CCN(Cc3cc(OC)c(OC)cc3[N+](=O)[O-])CC2)c1 | 0.14 | -20 | -20 | -1.8 | 60*
CC1(C)CC(=O)C=C(C(=O)N2CCCC(C(=O)c3cccc(Cl)c3)C2)O1 (stereo not given) | 0.58 | 16 | 25 | nt | 11
c1ccc(COc2cccc(CNn3cnnc3)c2)cc1 | 0.92 | 14 | -12 | nt | 16
COc1ccc(NS(=O)(=O)c2cc(NC(=O)c3cnc(C)cn3)ccc2N2CCCCC2)cc1 | 0.64 | 11 | -28 | 0.35 | 27
CCOC(=O)C(NC(C)=O)C(=O)Nc1ccc(C)cc1C (stereo not given) | 0.41 | -13 | 3 | 0.8 | -7
COC(=O)c1cccc(NC(=O)c2nn(C)c(=O)c3ccccc23)c1 | 0.019 | 9 | 11 | nt | 4
Cc1c(Br)cc(C(=O)OC2CCN(C)CC2)c(C)c1C | -1.8 | -6 | 23 | nt | 86*
O=C(N=Nc1c(O)[nH]c2ccc(F)cc12)C1COc2ccccc2O1 (stereo not given) | 0 | nt | -17 | nt | nt
SMILES | Cl transport mod | WT yeast gro inh | Calpain2 inh | ROMK mod | Lmaj promast
COc1ccccc1N1C(=O)C(Cl)=C(Nc2ccccc2O)C1=O | -0.026 | 52 | -59 | nt | 7
O=C(NCC1CCCO1)C(c1ccncc1)N(Cc1cccs1)C(=O)CN1C(=O)c2ccccc2S1(=O)=O (stereo not given) | 0.73 | -6 | -30 | nt | -9
Nc1ccc(S(=O)(=O)NC2=NCCCCC2)cc1N | -0.18 | 1 | 11 | -0.42 | -2
CC(C)Cn1c(C(C)C)nc([N+](=O)[O-])c1Sc1ccc(Cl)cn1 | -1.3 | -3 | -7 | 0.017 | 41
CCOC(=O)C1CCCCN1Cc1cccc(F)c1 (stereo not given) | 0.03 | -14 | 6 | -0.13 | -4
CC(=O)OCCN(Cc1ccccc1)Cc1ccc2c(c1)OCO2 | -2.8 | 48 | 1 | nt | -2
CCn1c(SCC(=O)Nc2nc(C)c(C(=O)OC)s2)nnc1C(C)C | nt | -14 | 1 | 0.03 | 1
COCCNC(=O)C1CCC(Cn2c(=S)[nH]c3ccccc3c2=O)CC1 (stereo not given) | 0.22 | 6 | 12 | 0.35 | 0
CC1(C)CC(=O)C2=C(C1)NC(SCC(N)=O)=C(C#N)C21CCCCC1 | -1.1 | -5 | 3 | nt | 5
COc1ccc(OC)c(Nc2nc(-c3sc(NC(=O)c4ccccc4)nc3C)cs2)c1 | -1.1 | 26 | 11 | nt | -1
COc1cc(-c2cc(C(=O)Nc3ccc(S(=O)(=O)NCc4ccco4)cc3)c3ccccc3n2)cc(OC)c1OC | 0.75 | -23 | -178 | nt | 76*
Cc1cc(Cl)ccc1OCC(O)CN1C(C)CCCC1C (stereo not given) | 0.1 | 11 | 22 | 0.33 | 91*
O=C(c1ccccc1)c1nnc(-c2ccncc2)o1 | 1 | 72* | 10 | 0.62 | -5
Cn1c(-c2c(N)n(-c3ccccc3)c3nc4ccccc4nc23)nc2ccccc21 | -0.75 | 59* | -46 | nt | 75*
COc1cc(OC)c(N(C)S(=O)(=O)c2cccc(C(=O)OCC(=O)NCc3ccco3)c2)cc1Cl | -0.64 | -16 | 29 | 0.33 | 53*
c1ccc2c(c1)oc1c(NCCCN3CCOCC3)ncnc12 | -0.45 | -9 | -15 | nt | 96*
c1cncc(-c2nc(NCCCN3CCOCC3)c3c4c(sc3n2)CCC4)c1 | 0.39 | 2 | -137 | -1.3 | 68*
COC(=O)Nc1nc2c(s1)CCCC2 | -0.29 | 15 | -30 | nt | -8
Cc1ccc(N2C(=O)c3ccccc3C2Nc2cccnc2)nc1 (stereo not given) | 0.59 | -7 | 4 | nt | 69*
O=C(Nc1ccc(Cl)c(Cl)c1)Nc1ccccc1NS(=O)(=O)c1cccs1 | -2 | 63 | 0 | -0.93 | -4
Cc1ccc(-c2[nH]c3ccccc3c2SCCNC(=O)c2ccc(S(=O)(=O)N3CCOCC3)cc2)cc1 | -1.1 | -1 | -66 | -0.53 | 99*
O=S(=O)(/C=C/c1ccccc1)N1CCN(Cc2ccccc2)CC1 | -0.48 | 47 | 2 | -0.67 | 78*
O=C1c2ccccc2C(=O)N1CCCCN(C(=O)c1cc([N+](=O)[O-])cc([N+](=O)[O-])c1)c1ccc(Cl)cc1 | 0.084 | 24 | -4 | -1.2 | 99*
Cc1cccc(N(CC(O)CON=C2c3ccccc3-c3ccccc32)S(C)(=O)=O)c1 (stereo not given) | -0.41 | 63* | 37 | nt | 56*
Cc1cccc(-n2c(SCC(=O)NCc3ccc4c(c3)OCO4)nc3ccccc3c2=O)c1 | 1.2 | -8 | 0 | nt | 96*
COc1ccc(NC(=O)c2c(F)cccc2F)cc1S(=O)(=O)Nc1ccc(Br)cc1 | -0.37 | 9 | -13 | 0.46 | 52*
CC(=O)NC(C)C(=O)OCc1ccc(Cl)cc1Cl (stereo not given) | -0.3 | -1 | 7 | nt | -5
O=C(O)c1ccc(C(=O)c2ccc3c(c2)C(=O)N(CC2CCCO2)C3=O)cc1 (stereo not given) | 0.55 | -23 | -14 | 0.89 | -6
COc1ccccc1NC(=O)NC1(C(=O)N2CCCCCC2)CCCCC1 | 0.41 | 10 | 22 | nt | 7
